Source: PubChem BioAssay AID1159580 (chemical genetic matrix, 2015)
Values joined by “and” are separate entries in the source; they are usually repeats but may differ in a detail not shown here. Identical values can stand only once. In all, about 5,500 compounds went through this assay and about 2,000 (36%) were called active. Inconclusive results (about 18%) are left out. Rule as the data show it: active = normalized growth mostly below about 0.91 (no sharp cut-off); inconclusive = no clear call, values can overlap the other calls; inactive = mostly above about 0.92. This is one part of the list.

Test: chemical genetic growth profiling, strain panel (AID 1159580);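 also: tested at 20 µM; growth read once vehicle control cultures reached saturation at 30 °C; 1 = growth at the plate median or of vehicle wells; lower values mean less growth of the strain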
Conditions: growth OD

Measured: normalized growth

O=C(O)CCCc1ccc(N(CCCl)CCCl)cc1
inactive: S. cerevisiae deletion strains, locus YKL009W, strain mrt4, active compounds read low 0.92 | S. cerevisiae deletion strains, locus YKL068W, active compounds read low 0.973 | S. cerevisiae deletion strains, locus YKL085W, strain MDH1 (second series), active compounds read low 0.942 | S. cerevisiae deletion strains, locus YKL085W, strain MDH1, active compounds read low 0.942 | S. cerevisiae deletion strains, locus YKL160W, strain elf1, active compounds read low 0.927 | S. cerevisiae deletion strains, locus YKR001C, strain vps1, active compounds read low 0.985 | S. cerevisiae deletion strains, locus YKR026C, strain gcn3, active compounds read low 0.971 | S. cerevisiae deletion strains, locus YKR091W, strain srl3, active compounds read low 0.962 | S. cerevisiae deletion strains, locus YLL001W, strain dnm1, active compounds read low 1.01 | S. cerevisiae deletion strains, locus YLL026W, active compounds read low 0.984 | S. cerevisiae deletion strains, locus YLL041C, strain sdh2, active compounds read low 0.963 | S. cerevisiae deletion strains, locus YLR027C, strain aat2, active compounds read low 0.949 | S. cerevisiae deletion strains, locus YLR039C, strain RIC1, active compounds read low 0.974 | S. cerevisiae deletion strains, locus YLR058C, strain SHM2, active compounds read low 0.977 | S. cerevisiae deletion strains, locus YLR102C, strain apc9, active compounds read low 0.987 | S. cerevisiae deletion strains, locus YLR221C, strain rsa3, active compounds read low 1.03 | S. cerevisiae deletion strains, locus YLR258W, strain gsy2, active compounds read low 0.96 | S. cerevisiae deletion strains, locus YLR262C, strain YPT6 (second series), active compounds read low 0.987 | S. cerevisiae deletion strains, locus YLR262C, strain YPT6, active compounds read low 0.915 | S. cerevisiae deletion strains, locus YLR268W, strain sec22, active compounds read low 0.981 | S. cerevisiae deletion strains, locus YLR320W, strain mms22, active compounds read low 0.993 | S. cerevisiae deletion strains, locus YLR330W, strain CHS5, active compounds read low 0.985 | S. cerevisiae deletion strains, locus YLR342W, strain FKS1 (second series), active compounds read low 0.96 | S. cerevisiae deletion strains, locus YLR342W, strain FKS1, active compounds read low 0.99 | S. cerevisiae deletion strains, locus YLR357W, strain rsc2, active compounds read low 0.948 | S. cerevisiae deletion strains, locus YLR370C, strain arc18, active compounds read low 0.959 | S. cerevisiae deletion strains, locus YLR371W, strain rom2, active compounds read low 0.992 | S. cerevisiae deletion strains, locus YLR384C, strain iki3, active compounds read low 0.979 | S. cerevisiae deletion strains, locus YLR418C, strain cdc73, active compounds read low 1.03 | S. cerevisiae deletion strains, locus YML016C, strain PPZ1, active compounds read low 0.984 | S. cerevisiae deletion strains, locus YML032C, strain rad52, active compounds read low 0.944 | S. cerevisiae deletion strains, locus YML120C, strain ndi1, active compounds read low 0.987 | S. cerevisiae deletion strains, locus YML124C, strain tub3, active compounds read low 0.989 | S. cerevisiae deletion strains, locus YMR058W, strain fet3, active compounds read low 0.979 | S. cerevisiae deletion strains, locus YMR078C, strain ctf18, active compounds read low 0.972 | S. cerevisiae deletion strains, locus YMR125W, strain sto1, active compounds read low 0.945 | S. cerevisiae deletion strains, locus YMR129W, active compounds read low 0.969 | S. cerevisiae deletion strains, locus YMR205C, strain PFK2, active compounds read low 0.992 | S. cerevisiae deletion strains, locus YMR223W, strain ubp8, active compounds read low 1.01 | S. cerevisiae deletion strains, locus YMR231W, strain pep5, active compounds read low 0.981 | S. cerevisiae deletion strains, locus YMR307W, strain GAS1, active compounds read low 0.922 and 0.985 | S. cerevisiae deletion strains, locus YNL067W, strain RPL9B, active compounds read low 1.02 | S. cerevisiae deletion strains, locus YNL071W, strain lat1, active compounds read low 0.964 | S. cerevisiae deletion strains, locus YNL153C, strain GIM3, active compounds read low 1.01 | S. cerevisiae deletion strains, locus YNL175C, strain NOP13, active compounds read low 1.04 | S. cerevisiae deletion strains, locus YNL183C, strain NPR1, active compounds read low 0.908 | S. cerevisiae deletion strains, locus YNL197C, strain WHI3, active compounds read low 0.989 | S. cerevisiae deletion strains, locus YNL209W, strain ssb2, active compounds read low 0.976 | S. cerevisiae deletion strains, locus YNL224C, strain SQS1, active compounds read low 1 | S. cerevisiae deletion strains, locus YNL233W, strain BNI4, active compounds read low 1.03 | S. cerevisiae deletion strains, locus YNL271C, strain bni1, active compounds read low 0.967 | S. cerevisiae deletion strains, locus YNL307C, strain MCK1, active compounds read low 0.983 | S. cerevisiae deletion strains, locus YNL322C, strain KRE1 (second series), active compounds read low 0.943 | S. cerevisiae deletion strains, locus YNR049C, strain mso1, active compounds read low 0.959 | S. cerevisiae deletion strains, locus YNR052C, strain pop2, active compounds read low 0.985 | S. cerevisiae deletion strains, locus YOL006C, strain TOP1, active compounds read low 1.11 | S. cerevisiae deletion strains, locus YOL012C, strain htz1 1.27 | S. cerevisiae deletion strains, locus YOL147C, strain pex11, active compounds read low 0.99 | S. cerevisiae deletion strains, locus YOR001W, strain rrp6, active compounds read low 1.03 | S. cerevisiae deletion strains, locus YOR061W, strain CKA2, active compounds read low 0.969 | S. cerevisiae deletion strains, locus YOR069W, strain VPS5, active compounds read low 0.975 | S. cerevisiae deletion strains, locus YOR070C, strain gyp1, active compounds read low 0.984 | S. cerevisiae deletion strains, locus YOR080W, strain dia2, active compounds read low 0.963 | S. cerevisiae deletion strains, locus YOR083W, strain WHI5 (second series), active compounds read low 0.99 | S. cerevisiae deletion strains, locus YOR083W, strain WHI5, active compounds read low 0.94 | S. cerevisiae deletion strains, locus YOR106W, strain vam3, active compounds read low 0.918 | S. cerevisiae deletion strains, locus YOR136W, strain idh2, active compounds read low 0.987 | S. cerevisiae deletion strains, locus YOR144C, strain elg1, active compounds read low 0.987 | S. cerevisiae deletion strains, locus YOR184W, strain ser1, active compounds read low 0.976 | S. cerevisiae deletion strains, locus YOR265W, strain rbl2, active compounds read low 0.969 | S. cerevisiae deletion strains, locus YOR270C, strain vph1, active compounds read low 0.986 | S. cerevisiae deletion strains, locus YOR290C, strain snf2, active compounds read low 0.935 | S. cerevisiae deletion strains, locus YOR316C, strain cot1, active compounds read low 0.976 | S. cerevisiae deletion strains, locus YPL051W, strain arl3, active compounds read low 0.997 | S. cerevisiae deletion strains, locus YPL055C, strain LGE1, active compounds read low 0.992 | S. cerevisiae deletion strains, locus YPL078C, strain atp4, active compounds read low 0.952 | S. cerevisiae deletion strains, locus YPL106C, strain sse1, active compounds read low 0.899 | S. cerevisiae deletion strains, locus YPL240C, strain hsp82, active compounds read low 0.988 | S. cerevisiae deletion strains, locus YPL241C, strain CIN2, active compounds read low 0.997 | S. cerevisiae deletion strains, locus YPL256C, strain CLN2, active compounds read low 0.857 | S. cerevisiae deletion strains, locus YPR119W, strain clb2, active compounds read low 0.985 | S. cerevisiae deletion strains, locus YPR141C, strain kar3, active compounds read low 0.99 | S. cerevisiae deletion strains, locus YPR163C, strain tif3, active compounds read low 0.984 | S. cerevisiae deletion strains, locus YPR167C, strain met16, active compounds read low 0.994 | S. cerevisiae deletion strains, strain wtn01, active compounds read low 0.993 | S. cerevisiae strains, strain wild type, active compounds read low 0.984
active: S. cerevisiae deletion strains, locus YLR113W, strain HOG1, active compounds read low 0.838 | S. cerevisiae deletion strains, locus YNL248C, strain rpa49, active compounds read low 0.882 | S. cerevisiae deletion strains, locus YNL250W, strain rad50, active compounds read low 0.819 | S. cerevisiae deletion strains, locus YNL298W, strain CLA4, active compounds read low 0.896 | S. cerevisiae deletion strains, locus YOR231W, strain MKK1, active compounds read low 0.84
